Data reported in PubChem BioAssay AID1159580 (chemical genetic matrix, 2015).
The whole screen tested about 5,500 compounds, of which about 2,000 (36%) were called active. Another 18% or so got no clear call; they are omitted. Rule as the data show it: active = normalized growth mostly below about 0.91 (no sharp cut-off); inconclusive = no clear call, values can overlap the other calls; inactive = mostly above about 0.92. Some of the results follow.

Experiment: chemical genetic growth profiling, strain panel (AID 1159580);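 also: tested at 20 µM; growth read once vehicle control cultures reached saturation at 30 °C; 1 = growth at the plate median or of vehicle wells; lower values mean less growth of the strain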
Conditions: S. cerevisiae deletion strains, growth OD

Measured: normalized growth

COc1cc(OC)c2c(=O)c(-c3ccccc3)c(C)oc2c1OC
inactive: locus YAL013W, strain DEP1, hits give low values 1.01 | locus YAL021C, strain ccr4, hits give low values 0.984 | locus YAL026C, strain drs2, hits give low values 0.986 | locus YAL030W, strain snc1, hits give low values 0.976 | locus YBL061C, strain skt5, hits give low values 0.975 | locus YBR009C, strain hhf1, hits give low values 0.953 | locus YBR021W, strain FUR4, hits give low values 1 | locus YBR023C, strain chs3, hits give low values 0.987 | locus YBR171W, strain sec66, hits give low values 0.984 | locus YBR229C, strain ROT2, hits give low values 1 | locus YBR231C, strain swc5, hits give low values 0.993 | locus YBR279W, strain paf1, hits give low values 0.986 | locus YCL011C, strain gbp2, hits give low values 0.973 | locus YCL016C, strain dcc1, hits give low values 0.987 | locus YCL029C, strain bik1, hits give low values 1 | locus YCL061C, strain MRC1, hits give low values 0.988 | locus YCL069W, strain vba3, hits give low values 0.974 | locus YCR088W, strain abp1, hits give low values 0.988 | locus YDL005C, strain med2, hits give low values 0.973 | locus YDL035C, strain GPR1, hits give low values 1.02 | locus YDL040C, strain nat1, hits give low values 0.985 | locus YDL074C, strain BRE1, hits give low values 1.02 | locus YDL101C, strain DUN1, hits give low values 1.01 | locus YDL134C, strain PPH21, hits give low values 1 | locus YDL185W, strain tfp1, hits give low values 1 | locus YDL192W, strain arf1, hits give low values 0.995 | locus YDR001C, strain nth1, hits give low values 0.987 | locus YDR069C, strain doa4, hits give low values 0.966 | locus YDR101C, strain arx1, hits give low values 0.984 | locus YDR137W, strain rgp1, hits give low values 0.955 | locus YDR150W, strain NUM1, hits give low values 1.02 | locus YDR159W, strain sac3, hits give low values 0.973 | locus YDR162C, strain NBP2, hits give low values 1.02 | locus YDR195W, strain ref2 0.921 | locus YDR297W, strain sur2, hits give low values 0.988 | locus YDR318W, strain mcm21, hits give low values 0.995 | locus YDR334W, strain swr1, hits give low values 0.981 | locus YDR335W, strain msn5, hits give low values 0.997 | locus YDR388W, hits give low values 0.988 | locus YDR392W, strain spt3, hits give low values 0.925 | locus YDR502C, strain sam2, hits give low values 0.997 | locus YEL003W, strain gim4, hits give low values 0.987 | locus YEL037C, strain rad23, hits give low values 0.981 | locus YEL061C, strain CIN8 (second series), hits give low values 0.967 | locus YEL061C, strain CIN8, hits give low values 1.01 | locus YER015W, strain faa2, hits give low values 0.981 | locus YER016W, strain bim1, hits give low values 0.986 | locus YER110C, hits give low values 0.994 | locus YER111C, strain swi4, hits give low values 0.971 | locus YER155C, strain BEM2 (second series), hits give low values 0.978 | locus YER155C, strain BEM2, hits give low values 1.01 | locus YER167W, strain BCK2, hits give low values 1 | locus YFR010W, strain ubp6, hits give low values 0.98 | locus YGL078C, strain dbp3, hits give low values 0.998 | locus YGL086W, strain mad1, hits give low values 1 | locus YGL167C, strain pmr1, hits give low values 0.97 | locus YGL173C, strain kem1, hits give low values 0.99 | locus YGL227W, strain vid30, hits give low values 0.961 | locus YGL240W, strain doc1, hits give low values 0.977 | locus YGL248W, strain PDE1, hits give low values 1 | locus YGL253W, strain hxk2, hits give low values 0.994 | locus YGR078C, strain PAC10, hits give low values 1.01 | locus YGR135W, strain pre9, hits give low values 0.993 | locus YGR229C, strain SMI1, hits give low values 1.03 | locus YGR252W, strain gcn5, hits give low values 0.943 | locus YHR013C, strain ard1, hits give low values 0.94 | locus YHR027C, strain rpn1, hits give low values 0.987 | locus YHR030C, strain SLT2, hits give low values 1.01 | locus YHR079C, strain IRE1 (second series), hits give low values 0.989 | locus YHR094C, strain hxt1, hits give low values 0.993 | locus YHR129C, strain ARP1, hits give low values 1 | locus YHR142W, strain chs7, hits give low values 1.01 | locus YHR200W, strain rpn10, hits give low values 0.997 | locus YIL066C, strain RNR3, hits give low values 1.01 | locus YIL073C, strain SPO22, hits give low values 0.999 | locus YIL125W, strain kgd1, hits give low values 0.997 | locus YIR030C, strain dcg1, hits give low values 1 | locus YJL092W, strain hpr5, hits give low values 0.987 | locus YJL095W, strain BCK1, hits give low values 1.01 | locus YJL115W, strain asf1, hits give low values 1 | locus YJL129C, strain trk1, hits give low values 0.946 | locus YJL134W, strain LCB3, hits give low values 1.01 | locus YJL154C, strain vps35, hits give low values 0.985 | locus YJL164C, strain tpk1, hits give low values 1 | locus YJL166W, strain qcr8, hits give low values 0.98 | locus YJL168C, strain set2, hits give low values 0.997 | locus YJL187C, strain SWE1 (second series), hits give low values 1.01 | locus YJL187C, strain SWE1, hits give low values 0.987
